# Compound activity deposited in PubChem by Broad Institute.
# In the library only some 1.8% were active in any assay of this set; here they are far more common.
# EWS-Fli inh – EWS/Fli-driven NR0B1 reporter inhibitors, primary screen, A673 cells, NR0B1 luciferase, luminescence, MLPCN library | viability-normalised | inhibition, % at 12.6 µM | hit rate 0.67% among 350,000 | AID 651661, 2012;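 active = mean inhibition of at least 50% after viability correction, with every replicate also passing that limit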;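 note: firefly luciferase signal divided by Alamar Blue viability fluorescence both relative to DMSO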
# PAX8 inh HTS – inhibitors of PAX8-driven TPO luciferase reporter, primary screen, RMG-I cells, single concentration | SteadyGlo, 24 h | inhibition, % at 12.6 µM | hit rate 1.2% among 360,000 | AID 652154, 2013;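 active = mean replicate inhibition at least 60% with every replicate also reaching 60%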;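 note: luciferase light reporting Pax8 driven TPO promoter activity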
# F508del corr – F508del CFTR correction, initial screen, CFBE line, single point | hit rate 0.36% among 350,000 | activity (quench increase), % at 7.58 µM | CFBE cells, YFP halide quenching; stimulated with forskolin plus potentiator P3; % fluorescence drop versus neutral controls;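 active = mean added fluorescence quench of at least 8% versus neutral control, with both replicates also reaching 8%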;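 note: cells transiently co-express mutant CFTR-F508del with the halide-sensitive YFP; corrector assay measuring rescue of mutant channel to the surface after 24 h compound exposure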
# LGR2 inh – inhibitors of bursicon-induced LGR2 CRE-luciferase signal, primary screen, cell-based, HEK293, CRE-luciferase reporter, bursicon stimulation; hit rate 0.35% among 380,000; AID 720647, 2013; Drosophila bursicon receptor LGR2 (rickets); bursicon-stimulated, 4 h; inhibition, % at 9.99 µM;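 active = drop in luminescence signal, shown as inhibition above about 50% in the replicate tests, limit read from the data, passing the limit was not always enough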;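 note: agonist challenge used bursicon conditioned medium at about half maximal strength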
# Numbers stand for hits; - = inactive; ? = inconclusive; . = no result shown; ! = not confirmed by another sample.
SMILES,EWS-Fli inh,PAX8 inh HTS,F508del corr,LGR2 inh
O=C(CCS(=O)(=O)c1ccccc1)Nc1nc2c(s1)COc1ccccc1-2,-,70,-,-
O=C(N/N=C/c1cc(Cl)ccc1O)c1ccncc1,-,66,-,-
C=CCN1c2ccccc2[C@]23C[C@@H](C(=O)OC)N(C(=O)c4ccc(Br)cc4)C2=NC(C(=O)OC)=C(C(=O)OC)[C@H]13,-,-,-,-
COCCCN1C(=O)C(CC(=O)NCCc2ccccn2)CC(C(=O)N(C(C)C)C(C)C)=C1C (configuration not stated),-,-,-,-
O=C(Nc1nccs1)c1cc(Cl)ccc1[N+](=O)[O-],.,-,.,-
CCN(CC)c1ccc(C(NC(=O)C(C)C)c2ccc3cccnc3c2O)cc1 (configuration not stated),-,92.8,-,.
C[C@H](CO)N1C[C@H](C)[C@@H](CN(C)Cc2ccc(C(F)(F)F)cc2)Oc2ccc(NS(=O)(=O)c3ccc(F)cc3)cc2CC1=O,-,83,-,-
O=C(OCN1C(=O)C(=O)c2ccccc21)c1ccc(Cl)cc1,-,-,-,-
CCOC(=O)C1=C(CNCc2ccc(F)cc2)NC(=O)NC1c1cccc([N+](=O)[O-])c1 (configuration not stated),-,-,-,-
O=C(Cn1ncc(Cl)c(Cl)c1=O)N1CCN(S(=O)(=O)c2ccc3ccccc3c2)CC1,.,97,.,-
COc1ccc(S(=O)(=O)Nc2ccc3c(c2)C(=O)N([C@H](C)CO)C[C@H](C)[C@@H](CN(C)S(=O)(=O)c2ccc(Cl)cc2)OCCCC[C@H](C)O3)cc1,-,78.5,-,-
C[C@H](CO)N1C[C@H](C)[C@H](CN(C)S(=O)(=O)c2ccccc2F)OCc2ccccc2-c2c(n(C)c3ccccc23)C1=O,-,-,-,-
COc1cccc(CN2CCCCN3[C@H](CO)[C@@H](c4ccc(C#Cc5cccnc5)cc4)[C@H]3C2)c1,68.9,-,-,-
O=C(NCc1cccc(OC(F)(F)F)c1)C1CCC(=O)N(Cc2cccc(F)c2)C1 (configuration not stated),.,-,-,-
CN1C(=O)c2cc(NC(=O)C3CCCC3)ccc2OC[C@H]2O[C@@H](CC(=O)NCc3ccccc3F)CC[C@@H]21,-,-,-,-
O=[N+]([O-])c1nn(-c2ccc3c(c2)OCCO3)n(O)c1=Nc1ccccc1,74,-,.,-
COc1ccc(NC(=O)Cn2ncc(Cl)c(Cl)c2=O)cc1S(=O)(=O)N1CCOCC1,-,83,.,-
O=C(C[C@@H]1CC[C@@H](NC(=O)CN2CCOCC2)[C@H](CO)O1)NCCc1ccncc1,-,-,-,-
COc1cc(NS(=O)(=O)c2ccc3c(c2)NC(=O)CO3)cc(OC)c1,.,-,-,-
C[C@@H]1CN([C@H](C)CO)C(=O)c2c(c3ccccc3n2C)-c2ccccc2CO[C@H]1CN(C)S(=O)(=O)c1cccc(F)c1,-,93,-,-
CN(CC(=O)Nc1ccc(Cl)cc1)C(=O)c1ccc(-n2cncn2)c([N+](=O)[O-])c1,-,-,-,-
COC(=O)c1ccc2nc(-c3cccc(N)c3)cn2c1,-,-,-,85.4
CCOc1ccc(NC(=O)C2CCN(S(C)(=O)=O)CC2)cc1,-,-,-,-
C[C@H](CO)N1C[C@H](C)[C@H](CN(C)S(=O)(=O)c2cccc(F)c2)OCc2ccccc2-c2c(n(C)c3ccccc23)C1=O,-,104,-,-
CN(C)CCN(C(=O)CCS(=O)(=O)c1ccccc1)c1nc2c(F)cccc2s1,-,-,-,-
SMILES,EWS-Fli inh,PAX8 inh HTS,F508del corr,LGR2 inh
CN(Cc1ccccc1)N=Nc1nc[nH]c1C(N)=O,-,87,-,-
Cc1cccc(Cn2ncc(Cl)c(Cl)c2=O)c1,?,.,-,99
C[C@@H]1CN([C@H](C)CO)C(=O)c2cc(NC(=O)Nc3ccc(F)cc3)ccc2O[C@@H](C)CCCCO[C@H]1CN(C)C(=O)NC1CCCCC1,-,84,-,-
CN1CCN(C(=S)Nc2ccc(Cl)c(Cl)c2)CC1,-,126.2,-,-
Cc1ccc2nc(NC(=O)c3ccccn3)sc2c1,84,72,-,103
CCc1ccn2cc(-c3cc(-c4ccccc4)no3)nc2c1,75,83,-,103
Cc1nnc(Sc2cc(NCCO)c([N+](=O)[O-])c3nonc23)s1,-,-,-,-
CCN(C(=O)COC(=O)c1c2c(nc3ccccc13)/C(=C/c1ccccc1)CC(C)C2)C1CCS(=O)(=O)C1 (configuration not stated),.,67,.,-
O=C(Nc1ccc(F)cc1)N1CCCCN2[C@H](CO)[C@@H](c3ccc(C#Cc4ccccc4)cc3)[C@H]2C1,-,-,-,-
O=C(Cc1ccccc1)N1CCC2(CC1)NCCc1[nH]cnc12,-,-,-,-
N#Cc1ccsc1NC(=O)CN1CCN(c2ccc(O)cc2)CC1,.,-,.,-
COC(=O)C[C@H]1CC[C@@H]2[C@H](COc3ccc(NC(=O)NC(C)C)cc3C(=O)N2C)O1,-,-,-,-
Cn1c(=N)n(CC(=O)c2ccccc2)c2ccccc21,65,-,-,-
CCc1nnc(NC(=O)CCC(=O)N2CCN(S(=O)(=O)c3cc(Cl)ccc3OC)CC2)s1,-,-,-,-
C[C@@H]1CN([C@@H](C)CO)C(=O)c2cc(NS(=O)(=O)c3ccc(F)cc3)ccc2O[C@H]1CN(C)Cc1ccc(C(F)(F)F)cc1,-,-,-,-
CC[C@@H](C)[C@H](C(CC(=O)N1CCCC1[C@@H](OC)[C@H](C)C(=O)N[C@H](Cc1ccccc1)c1nccs1)OC)N(C)C(=O)[C@H](NC(=O)[C@@H](C(C)C)N(C)C)C(C)C (some centres not stated),-,82,-,-
COc1cc(/C=C2\SC(=O)N(CCN)C2=O)ccc1OS(=O)(=O)c1cc(C)ccc1C,-,-,-,81.9
O=C(Nc1cccnc1)c1cc(-c2ccc(Cl)c(Cl)c2)on1,-,-,-,-
Cc1ccc2c(c1)sc1nc(=O)ccn12,-,-,-,-
CC=Cc1ccc2n(c1=O)C[C@H]1[C@H](CO)[C@@H](C(=O)Nc3ccc(-c4ccccc4)cc3)[C@@H]2N1C(C)=O (mixture of isomers),-,-,-,-
Cc1cc(Br)ccc1NC(=O)CNC(=O)Cn1ncc(Cl)c(Cl)c1=O,-,-,?,74
C[C@@H]1CCCCO[C@@H](CN(C)C(=O)Nc2cccc3ccccc23)[C@H](C)CN([C@H](C)CO)C(=O)c2cc(NS(=O)(=O)c3ccccc3)ccc2O1,-,80.1,-,-
N#Cc1cccc(-c2ccc(C3[C@@H]4CN(C(=O)c5ccccn5)C[C@H]3N4)cc2)c1 (some centres not stated),-,63.9!,-,?
CCOC(=O)C1CCN(c2ncnc3c2cnn3-c2ccc(Cl)cc2)CC1,.,.,.,-
C=CCOc1ccccc1CN(C(=O)CCl)c1ccc2c(c1)OCO2,59,121,-,-
C[C@@H]1CN([C@@H](C)CO)C(=O)c2cc(NC(=O)Nc3ccc(C(F)(F)F)cc3)ccc2O[C@@H](C)CCCCO[C@H]1CN(C)S(=O)(=O)c1ccccc1,-,-,-,-
O=C(C[C@H]1CC[C@@H]2[C@H](COC[C@@H](O)CN2S(=O)(=O)c2cccc(F)c2)O1)Nc1ccc(-c2ccccc2)cc1,-,72,-,-
CN(C)CCC1(C2=CCCC2)CC/C(=C/c2ccc(Cl)cc2)C1=O (configuration not stated),-,-,-,69
c1ccc(-c2cnc(-c3ccccc3)nc2)cc1,.,.,.,56
